In PubChem BioAssay (NCATS) one finds Potency data, which are given here for 13 molecules.

Assay in all cases: qHTS profiling for inhibitors of Plasmodium falciparum proliferation (AID 504749); also: nearly all actives have a fitted effect of over 60% in size
Conditions in all cases: P. falciparum in erythrocytes, SYBR Green DNA, 72 h; series mostly up to 28.7 µM
In general terms: qHTS replaces the single test concentration by a dilution series.

In one assay the test system is CP265. In outline:
(§1)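 Parasite proliferation within erythrocytes, 72 h exposure. Endpoint: SYBR Green I fluorescence after overnight lysis at room temperature. Controls: 0.29 uM artemisinin, DMSO.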

A further assay has as its system CP266. In outline: as §1
The subject of a further assay is CP268. The essentials: as §1
The next assay deals with CP269. In outline:
as §1

The subject of a further assay is CP286. In outline:
as §1

The test system of the next assay is CP291. The essentials:
as §1

Another assay has as its system CP297. In outline: as §1
Another assay concerns CP305. In outline: as §1
For a further assay, the system named is CP315. The essentials:
as §1

For the next assay, the system named is CP325. In outline:
as §1

A further assay concerns CP329. In outline:
as §1

Another assay deals with CP335. The essentials: as §1
Another assay has as its system DFO2036. The essentials:
as §1

In the next assay the test system is DIV17. The essentials:
as §1

The next assay has as its system DIV30. In outline:
as §1

The subject of another assay is Dd2. The essentials:
as §1

Another assay concerns ECU. The essentials: as §1
The next assay relates to FAB9. The essentials: as §1
The subject of a further assay is GB4. The essentials: as §1
A further assay has as its system DIV14. The essentials: as §1

The structures appear in SMILES notation. Results filed as inconclusive are left out. The source made the active and inactive calls. Calls follow the shape of the dose curve; as a rule, active = well fitted inhibition curve with a large enough effect; inconclusive = small, poorly fitted or top-dose-only effect; inactive = flat fitted curve, though single readings scatter.
Potency is read from the fitted curve at half-maximal effect.

Turning to `CCCNCC(O)COc1ccccc1C(=O)CCc1ccccc1` (centres undefined), the Potency in the assay on CP265 is 0.355 µM (active); with CP266, 10.7 µM (active); in the assay with CP268 it was 4.26 µM (active); with CP269 it was 3.79 µM (active); in the assay on CP286, 1.58 µM (active); in the assay on CP291 it was 4.26 µM (active). Besides, the Potency with CP297 was 3.79 µM (active); in the assay on CP305, 4.26 µM (active); in the assay with CP315 it was 4.78 µM (active); in the assay on CP325 it was 4.26 µM (active); with CP329, 6.75 µM (active); in the assay on CP335 it was 3.01 µM (active). Moreover, the Potency in the assay on DFO2036 is 1 µM (active); with DIV17 it was 0.536 µM (active); in the assay on DIV30, 1.69 µM (active); in the assay with Dd2 it was 1 µM (active); with ECU it was 0.708 µM (active); in the assay on FAB9, 1.78 µM (active). The Potency in the assay on GB4 was 0.675 µM (active).

Turning to `NCCCCCC(=O)O`, the Potency result with CP265, in the assay with CP266, in the assay on CP268, in the assay with CP269, in the assay with CP286 and in the assay on CP291 was “inactive” each time. The Potency result with CP297, in the assay on CP305, with CP315, in the assay with CP325, in the assay with CP329 and in the assay on CP335 was “inactive” each time. Moreover, the Potency result in the assay with DFO2036, in the assay on DIV14, in the assay with DIV17, in the assay with DIV30, with Dd2 and with ECU was “inactive” each time. Also, the Potency entry in the assay with FAB9 and in the assay on GB4 was “inactive” each time.

Consider `O=c1c(-c2ccc(O)cc2)coc2cc(O)cc(O)c12`, for which the Potency entry with CP265, with CP266, in the assay with CP268, in the assay on CP269, in the assay on CP286 and in the assay on CP291 was “inactive” each time. Besides, the Potency entry with CP297, in the assay with CP305, in the assay with CP315, with CP325, in the assay on CP329 and with CP335 was “inactive” throughout. Moreover, the Potency entry with DFO2036, in the assay on DIV14, in the assay with DIV17, in the assay with DIV30, in the assay on Dd2 and in the assay with ECU was “inactive” throughout. The Potency entry in the assay on FAB9 and in the assay on GB4 was “inactive” in each case.

For the molecule `C[C@](N)(Cc1ccc(O)c(O)c1)C(=O)O`, the Potency result with CP265, in the assay with CP266, with CP268, in the assay on CP269, with CP286 and in the assay with CP291 was “inactive” throughout. In addition, the Potency entry in the assay with CP297, in the assay with CP305, in the assay on CP315, in the assay on CP325, in the assay with CP329 and in the assay on CP335 was “inactive” each time. Also, the Potency result with DFO2036, in the assay on DIV14, in the assay on DIV17, in the assay with DIV30, in the assay on Dd2 and in the assay with ECU was “inactive” throughout. In addition, the Potency entry in the assay on FAB9 and in the assay on GB4 was “inactive” in each case.

On to `CCOC(=O)C(C)(C)Oc1ccc(Cl)cc1`, for which the Potency result in the assay on CP265, with CP266, with CP268, in the assay on CP269, in the assay with CP286 and in the assay with CP291 was “inactive” in each case. Moreover, the Potency result in the assay on CP297, in the assay with CP305, with CP315, in the assay with CP325, in the assay on CP329 and in the assay with CP335 was “inactive” in each case. Also, the Potency entry in the assay on DFO2036, in the assay with DIV14, with DIV17, in the assay on DIV30, with Dd2 and with ECU was “inactive” in each case. Moreover, the Potency result in the assay on FAB9 and in the assay with GB4 was “inactive” each time.

Take `COc1cc2c(c(OC)c1OC)-c1ccc(OC)c(=O)cc1[C@@H](NC(C)=O)CC2`: the Potency result with CP265, in the assay with CP266, in the assay with CP268, in the assay with CP269, with CP286 and in the assay with CP291 was “inactive” in each case. The Potency entry in the assay with CP297, in the assay with CP305, in the assay with CP315, in the assay on CP325, with CP329 and in the assay with DFO2036 was “inactive” in each case. Also, the Potency entry in the assay on DIV14, in the assay with DIV17, with DIV30, in the assay with Dd2, with ECU and in the assay on FAB9 was “inactive” throughout. Moreover, in the assay with GB4, the Potency result was “inactive”.

Regarding `O=C1N(c2ccccc2)c2ccccc2C1(Cc1ccncc1)Cc1ccncc1`, the Potency entry in the assay on CP265, with CP266, in the assay with CP268, in the assay with CP269, in the assay with CP286 and with CP291 was “inactive” in each case. In addition, the Potency entry with CP305, in the assay with CP315, with CP325, with CP329, in the assay on CP335 and in the assay with DFO2036 was “inactive” in each case. Further, the Potency result in the assay on DIV14, in the assay with DIV17, with DIV30, in the assay on Dd2, with ECU and with FAB9 was “inactive” throughout. Further, the Potency entry in the assay with GB4 was “inactive”.

For the molecule `CS(=O)(=O)Nc1ccc([N+](=O)[O-])cc1Oc1ccccc1`, the Potency entry with CP265, with CP266, in the assay on CP268, in the assay on CP269, in the assay on CP286 and with CP291 was “inactive” each time. Besides, the Potency result with CP297, in the assay on CP305, in the assay with CP315, in the assay with CP325, with CP329 and in the assay on CP335 was “inactive” in each case. In addition, the Potency entry in the assay on DFO2036, in the assay on DIV14, with DIV17, with DIV30, in the assay with Dd2 and in the assay on ECU was “inactive” each time. Further, the Potency result with FAB9 and with GB4 was “inactive” throughout.

For `Cc1cnc(C(=O)NCCc2ccc(S(=O)(=O)NC(=O)NC3CCCCC3)cc2)cn1`, the Potency result in the assay with CP265, in the assay with CP266, with CP268, in the assay on CP269, in the assay with CP286 and in the assay with CP291 was “inactive” throughout. For the same molecule, the Potency entry in the assay on CP297, in the assay on CP305, with CP315, with CP325, in the assay with CP329 and in the assay with CP335 was “inactive” throughout. Moreover, the Potency entry in the assay on DFO2036, with DIV14, in the assay on DIV17, with DIV30, with Dd2 and in the assay with ECU was “inactive” in each case. Further, the Potency result in the assay on FAB9 and with GB4 was “inactive” throughout.

On to `CC(C)C(=O)Nc1ccc([N+](=O)[O-])c(C(F)(F)F)c1`, for which the Potency entry in the assay with CP265, in the assay on CP266, in the assay on CP268, in the assay with CP269, with CP286 and with CP291 was “inactive” throughout. Moreover, the Potency result in the assay with CP297, with CP305, with CP315, with CP325, with CP329 and in the assay with CP335 was “inactive” in each case. Besides, the Potency result in the assay with DFO2036, in the assay with DIV14, in the assay with DIV17, in the assay with DIV30, with Dd2 and with ECU was “inactive” throughout. Moreover, the Potency result with FAB9 and in the assay with GB4 was “inactive” throughout.

With `Cc1cn([C@H]2C[C@H](N=[N+]=[N-])[C@@H](CO)O2)c(=O)[nH]c1=O`, the Potency entry in the assay with CP265, in the assay with CP266, with CP268, in the assay on CP269, in the assay on CP286 and in the assay on CP291 was “inactive” in each case. The Potency entry with CP297, with CP305, in the assay on CP315, with CP325, in the assay with CP329 and in the assay on CP335 was “inactive” each time. The Potency result with DFO2036, in the assay on DIV14, in the assay with DIV17, in the assay on DIV30, in the assay with Dd2 and in the assay with ECU was “inactive” in each case. Further, the Potency result in the assay on FAB9 and in the assay with GB4 was “inactive” each time.

Turning to `COC(=O)Nc1nc2ccc(C(=O)c3cccs3)cc2[nH]1`, the Potency entry in the assay with CP265, with CP266, in the assay on CP268, in the assay with CP269, in the assay with CP286 and with CP291 was “inactive” in each case. Also, the Potency entry in the assay with CP297, in the assay on CP305, in the assay with CP315, in the assay with CP325, in the assay on CP329 and in the assay with CP335 was “inactive” in each case. Besides, the Potency entry in the assay on DFO2036, in the assay with DIV30, in the assay on Dd2, in the assay with ECU, in the assay with FAB9 and in the assay with GB4 was “inactive” each time.

`CN(CCOc1ccc(NS(C)(=O)=O)cc1)CCc1ccc(NS(C)(=O)=O)cc1`: the Potency entry with CP265, in the assay on CP266, in the assay with CP268, in the assay on CP269, in the assay with CP286 and in the assay with CP291 was “inactive” in each case. For the same molecule, the Potency result in the assay with CP305, in the assay with CP315, with CP325, in the assay on CP329, in the assay with CP335 and with DFO2036 was “inactive” throughout. For the same molecule, the Potency entry in the assay with DIV14, in the assay with DIV17, in the assay with DIV30, with Dd2, with ECU and in the assay with FAB9 was “inactive” in each case. Besides, the Potency result in the assay with GB4 was “inactive”.
